Experimental findings from PubChem BioAssay are described below.

The nature of assay [1]: blockers of cellular phospholipid synthesis – cell-based, LOPAC library, screen 4, primary screen (AID 1347384; call rule not given here). The settings on record: animal cells, phospholipid biosynthesis inhibition screen; at 10 µM.
Assay [2] in a line: galactose survival enhancers in mitochondrial complex I cybrids – cell-based, galactose medium, ATP luminescence, primary screen (AID 1645843;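 active = z-score of at least 1.8 in each of two replicates, scored against plate mean and spread of sample wells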;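 note: positive z means more ATP and so rescue of galactose-driven cybrid death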). The conditions noted are these: complex I mutant cybrid cells, 72 h, stronger effect = higher value.
A short description of assay [3]: growth inhibition, single agents and combos, LFS_MB_1R, cell-based, cisplatin or BGB combos, synergistic combos for chromothripsis tumors (AID 1671452).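 Note: cells exposed for 96 hours before readout.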 The conditions noted are these: LFS_MB_1R medulloblastoma cells, stronger effect = higher value.
A short description of assay [4]: growth inhibition, single agents and combos, CRL2098, cell-based, BGB or cisplatin IC20 combos, synergistic combos for chromothripsis tumors (AID 1671454).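 Note: cells exposed for 96 h before readout; 0% = vehicle DMSO and 100% = killing by high DMSO.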 The settings on record: CRL2098 osteosarcoma cells, drug combinations, stronger effect = higher value.
Assay [5] in a line: growth inhibition, single agents and combos, HD-MB03, cell-based, BGB or cisplatin IC20 combos, synergistic combos for chromothripsis tumors (AID 1671455; in the data active = inhibition above about 83%;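 note: 0% = vehicle DMSO and 100% = high DMSO as cytotoxic control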). The settings on record: HD-MB03 medulloblastoma cells, stronger effect = higher value.
Assay [6] can be described thus: growth inhibition, single agents and combos, UWB1.289, cell-based, BGB or cisplatin combos, synergistic combos for chromothripsis tumors (AID 1671456).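 Note: cells exposed to compound for four days; 0% = vehicle DMSO and 100% = killing by high DMSO.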 The conditions noted are these: UWB1.289 ovarian carcinoma cells, stronger effect = higher value.
A short description of assay [7]: growth inhibition, single agents and combos, LFS_MB_2R, cell-based, cisplatin combos, synergistic combos for chromothripsis tumors (AID 1671457).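 Note: cells exposed to compound for four days before readout.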 The conditions noted are these: LFS_MB_2R medulloblastoma cells, stronger effect = higher value.
Assay [8] is described as follows: UWB1.289_BRCA1 ovarian cancer growth, cell-based, BGB or cisplatin combinations (AID 1671459). The conditions noted are these: UWB1.289 BRCA1 ovarian carcinoma, drug combinations, stronger effect = higher value.
A short description of assay [9]: drug combination toxicity in non-malignant astrocytes – cell-based, BGB or cisplatin IC20 combos, cytotoxicity control for chromothriptic childhood tumor combination screen (AID 1671460).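 Note: cells exposed to compounds for 96 hours before viability readout; 0% = vehicle and 100% = killing control.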 The conditions noted are these: Human astrocytes, viability inhibition, drug combinations, at 0.5 µM, stronger effect = higher value.
Assay [10] is described as follows: CRL1545 cell growth, single agent and combined, cisplatin and BGB IC20 combos (AID 1671464).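 Note: cells exposed to compound for 96 hours before readout; 0% = vehicle DMSO and 100% = high DMSO killing control.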 The settings on record: CRL1545 osteosarcoma cells, stronger effect = higher value.
The nature of assay [11]: liver-stage malaria parasite load reduction – cell-based, known kinase inhibitor set, luminescence, hepatoma host viability (AID 624392; call rule not given here;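 note: infected cells incubated roughly two days before readout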). The conditions noted are these: Plasmodium liver stage in hepatoma cells, luciferase luminescence, concentration not given here; liver cell % of control: measured here: host liver cell viability; parasite % of control: stronger effect = lower value.

Assay [12] can be described thus: P. berghei load reduction in hepatocytes – cell-based, HepG2, luciferase luminescence, HepG2 viability, primary screen (AID 624349; in the data active = parasite load remaining mostly below about 12%, no sharp cut-off; inactive = mostly above about 10%;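 note: 100% = mean of DMSO negative control wells on the same plate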). The settings on record: P. berghei liver stage in HepG2, luciferase luminescence, concentration not given here; parasite load remaining: stronger effect = lower value; viability: measured here: HepG2 viability without parasites.
Assay [13] concerns Hepatitis C virus NS3 helicase. Briefly: blockers of NS3h binding to ssDNA – biochemical, fluorescence polarization, LOPAC1280 library, primary screen (AID 687035; in the data active = inhibition above about 37%). The conditions noted are these: Purified HCV NS3 helicase, Cy5-dT15 ssDNA binding fluorescence polarization; stronger effect = higher value; concentration not given here. (In general: Polarisation of emitted light reports the rotation of a fluorescent probe.)

Assay [14] can be described thus: compounds altering Cy5-DNA-NS3h complex signal – biochemical, LOPAC1280, artefact control for HCV NS3 helicase inhibitor project (AID 687037; call rule not given here). The conditions noted are these: Cy5-DNA-NS3h complex fluorescence interference counterscreen. (In general: The purpose of a counterscreen is to sort out artefacts and off-target activity.)
The nature of assay [15]: compounds altering viability of human ES cells (AID 493140; call rule not given here;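 note: cells exposed to compounds for four days before counting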). The settings on record: human embryonic stem cell survival screen; stronger effect = higher value.
Assay [16] has as its target Mitogen-activated protein kinase 7 (Homo sapiens) (UniProt Q13164). Put plainly: Gal4-ERK5 driven luciferase induction – cell-based, HTS, primary screen (AID 1508626;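 active = luciferase signal above three times the same-plate solvent-only control wells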;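 note: luciferase driven by Gal4-ERK5 fusion binding five Gal4 sites before minimal TATA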). The conditions noted are these: HeLa Gal4-ERK5 transactivation, 18 h, at 5 µM, stronger effect = higher value.
Setting [17] is: measured here: combination with BGB IC40, at 0.05 µM.
Where [18] appears, read: measured here: combination with cisplatin, at 0.5 µM.
Setting [19] is: measured here: combination with cisplatin, at 5 µM.
[20] abbreviates: measured here: combination with BGB at IC20, at 0.5 µM.
The mark [21] stands for this setting: measured here: combination with cisplatin at IC20, at 0.5 µM.
Setting [22] is: measured here: combo with BGB at IC20, at 0.5 µM.
Setting [23] is: measured here: combo with cisplatin at IC20, at 0.5 µM.
Where [24] appears, read: measured here: inhibition with BGB combination, at 0.05 µM.
Where [25] appears, read: measured here: inhibition with cisplatin combination, at 0.05 µM.
[26] abbreviates: BGB combination, concentration series, at 5 µM.
[27] abbreviates: cisplatin combination, concentration series, at 5 µM.
Setting [28] is: measured here: combo with BGB IC20.
Where [29] appears, read: measured here: combo with cisplatin IC20.
Where [30] appears, read: measured here: with BGB IC20 combination, at 0.5 µM.
Where [31] appears, read: measured here: with cisplatin IC20 combination, at 0.5 µM.

Several values for one entry are separate records, joined by “and”; a condition that tells them apart may be missing. Identical values can stand only once. Activity calls are given as the source filed them. Cut-off read from the data, not from the text of the source, unless noted: active = inhibition above about 80%; inactive = the rest.

Chain of Mitogen-activated protein kinase 7 (Homo sapiens) (Q13164 whole entry, looked up, the tested form may be a part): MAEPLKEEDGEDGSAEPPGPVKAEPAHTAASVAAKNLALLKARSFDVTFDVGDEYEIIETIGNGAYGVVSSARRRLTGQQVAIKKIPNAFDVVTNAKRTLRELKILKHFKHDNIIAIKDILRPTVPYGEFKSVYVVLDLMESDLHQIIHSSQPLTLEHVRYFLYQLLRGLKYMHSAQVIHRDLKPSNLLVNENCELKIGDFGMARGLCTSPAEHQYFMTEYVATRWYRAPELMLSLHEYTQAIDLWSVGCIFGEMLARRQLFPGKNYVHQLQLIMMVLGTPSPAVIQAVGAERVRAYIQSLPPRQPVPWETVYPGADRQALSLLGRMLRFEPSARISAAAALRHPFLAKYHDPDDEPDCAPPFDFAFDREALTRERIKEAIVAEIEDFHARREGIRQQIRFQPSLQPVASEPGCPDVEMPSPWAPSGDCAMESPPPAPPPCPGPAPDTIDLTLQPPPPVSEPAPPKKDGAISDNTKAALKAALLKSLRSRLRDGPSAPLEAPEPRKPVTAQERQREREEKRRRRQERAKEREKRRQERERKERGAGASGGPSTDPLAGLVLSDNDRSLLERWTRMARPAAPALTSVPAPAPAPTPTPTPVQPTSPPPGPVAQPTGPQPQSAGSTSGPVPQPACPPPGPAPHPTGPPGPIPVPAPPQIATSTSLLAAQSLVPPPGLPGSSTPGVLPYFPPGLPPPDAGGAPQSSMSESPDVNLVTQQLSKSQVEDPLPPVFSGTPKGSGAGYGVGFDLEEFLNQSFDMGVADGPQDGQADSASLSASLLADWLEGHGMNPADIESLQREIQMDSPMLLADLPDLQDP

On to `CCOC(=O)N1CCN(/[N+]([O-])=N/Oc2ccc([N+](=O)[O-])cc2[N+](=O)[O-])CC1`, for which, in [1], the outcome was inactive. Moreover, the z-score in [2] was -0.95 (inactive).

For orientation: inhibition means the change of the read-out against control, counted positive when it falls. In the case of `O=c1cc(N2CCOCC2)oc2c(-c3cccc4c3sc3ccccc34)cccc12`, the inhibition in [3] (at 0.5 µM) was -39.7% (inactive); in assay [3] (setting [17]) it was -46.9%; in assay [3] (setting [18]), -75.1%; in assay [3] (setting [19]) it was -3.55%; in assay [4] (at 0.5 µM), -62.4% (inactive); in [4] (setting [20]) it was -46.6%. Further, the inhibition was -92% in assay [4] (setting [21]); 0.79% (inactive) in assay [5] (at 0.5 µM); -1.46% in [5] (setting [22]); 11.5% in assay [5] (setting [23]); -12.2% (inactive) in assay [6] (at 0.5 µM); -24% in assay [6] (setting [24]). Also, the inhibition in assay [6] (setting [25]) was -24.1%; in assay [7] (at 0.5 µM), -22.4% (inactive); in [7] (setting [18]), -18.6%; in assay [7] (setting [19]), -3.32%; in [8] (setting [26]), 44.6%; in assay [8] (at 0.5 µM) it was -11.7% (inactive). Further, the inhibition in [8] (setting [27]) was 12.1%; in assay [9] it was 9.11% (inactive); in assay [9] (setting [28]) it was 7.86%; in assay [9] (setting [29]), 13%; in [10] (at 0.5 µM), 17.1% (inactive); in assay [10] (setting [30]) it was -25.4%. In addition, the inhibition is 37.3% in [10] (setting [31]); -18.4% in [10] (single agent, at 0.05 µM); -71.2% in [10] (single agent, at 5 µM).

For `NC(=O)c1ccc(N(C(N)=O)c2c(F)cccc2F)nc1-c1ccc(F)cc1F`, in assay [11], the liver cell % of control was 98.2% and 93.2% and 92%; the parasite % of control is 55.7% (inactive) and 44.1% (inactive) and 51.8% (inactive).

As usually defined, the viability is the share of living cells, or the viability signal relative to a control. With `Cc1ccc(O)c(C(CCN(C(C)C)C(C)C)c2ccccc2)c1` (stereo not given), in [12], the parasite load remaining was 53.2% (inactive) and the viability was found to be 96.6%. Besides, in [2], the z-score was -0.5 (inactive).

For the compound `Clc1ccc(C(c2ccc(Cl)cc2)n2cc[n+](CC(OCc3ccc(Cl)cc3Cl)c3ccc(Cl)cc3Cl)c2)cc1` (stereo not given), the call in assay [1] was inactive.

For the compound `COc1cc2c(cc1OC)C1CC(=O)C(CC(C)C)CN1CC2` (stereo not given), in assay [13], the inhibition was -3% (inactive). Moreover, the fluorescence ratio (interference) in [14] was 1 (inactive). The result in [1] was inactive. The z-score in [2] was 0.245 (inactive).

Turning to `CC[C@H](CC[C@@H](C)[C@H]1CC[C@H]2[C@@H]3CC=C4C[C@@H](O)CC[C@]4(C)[C@H]3CC[C@]12C)C(C)C`, in assay [15], the survival is 9.58 (inactive). In assay [12], the parasite load remaining is 99.6% (inactive) and the viability is 72.8%. The luciferase signal in assay [16] was 32 AU (inactive).

With `Nc1ncnc2c1c(-c1cnc3[nH]ccc3c1)nn2C1CCCC1`, the inhibition is -19.1% (inactive) in assay [3] (at 0.5 µM); -13.7% in assay [3] (setting [17]); -26.5% in assay [3] (setting [18]); 69.1% in [3] (setting [19]); 25.4% (inactive) in assay [4] (at 0.5 µM); 3.06% in [4] (setting [20]). Further, the inhibition was 36.8% in [4] (setting [21]); 28.9% (inactive) in [5] (at 0.5 µM); 13% in assay [5] (setting [22]); 41.5% in assay [5] (setting [23]); 28.7% (inactive) in assay [6] (at 0.5 µM); -4.92% in assay [6] (setting [24]). For the same compound, the inhibition is -7.06% in assay [6] (setting [25]); -21.4% (inactive) in assay [7] (at 0.5 µM); -27.2% in assay [7] (setting [18]); 59% in assay [7] (setting [19]); 98.9% in assay [8] (setting [26]); 22.9% (inactive) in assay [8] (at 0.5 µM). Besides, the inhibition in [8] (setting [27]) was 106%; in assay [9] it was 53.4% (inactive); in [9] (setting [28]) it was 55.9%; in assay [9] (setting [29]), 46%; in [10] (at 0.5 µM), -8.52% (inactive); in [10] (setting [30]) it was -19%. In addition, the inhibition was -4.93% in assay [10] (setting [31]); -24.4% in [10] (single agent, at 0.05 µM); 98.2% in assay [10] (single agent, at 5 µM).
